# Data from paper PMC5540273 (PLoS ONE, 2017).
# Like-named read-outs stand apart in the source and are kept apart here.
# Experiments:
# Settings in all cases: n = 1
# [1] = test system: BMPR1A
# [2] = test system: BMPR1B
# [3] = test system: BMPR2
# [4] = test system: BMX
# [5] = test system: BRAF
# [6] = test system: T1, BRK
# T1 construct: gene PTK6
# [7] = test system: BRSK1
# [8] = test system: BRSK2
# [9] = test system: BTK
# [10] = test system: BUB1
# [11] = concentration: 1 μM, replicates: in singlicate
# 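Also: KINOMEscan kinase panel screen.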
smiles,measurement,setting,value
Cc1ccc(NC(=O)Nc2cc(C(C)(C)C)nn2-c2ccccc2)cc1 [GSK1014915],%Inh,[1]; [11],0%
same,%Inh,[2]; [11],0%
same,%Inh,[3]; [11],37%
same,%Inh,[4]; [11],14%
same,%Inh,[5]; [11],74%
same,%Inh,[6]; [11],20%
same,%Inh,[7]; [11],100%
same,%Inh,[8]; [11],0%
same,%Inh,[9]; [11],0%
same,%Inh,[10]; [11],21%
COc1cc2ncn(-c3cc(OCC4CCCO4)c(C(N)=O)s3)c2cc1OC (stereo not shown) [GSK204607],%Inh,[1]; [11],0%
same,%Inh,[2]; [11],0%
same,%Inh,[3]; [11],24%
same,%Inh,[4]; [11],19%
same,%Inh,[5]; [11],0%
same,%Inh,[6]; [11],18%
same,%Inh,[7]; [11],15%
same,%Inh,[8]; [11],7%
same,%Inh,[9]; [11],0%
same,%Inh,[10]; [11],32%
Cc1ccc(NC(=O)Nc2cccc(Cl)c2)cc1-c1ccc(C(=O)Nc2ccncc2)cc1 [GSK1398468],%Inh,[1]; [11],0%
same,%Inh,[2]; [11],0%
same,%Inh,[3]; [11],0%
same,%Inh,[4]; [11],0%
same,%Inh,[5]; [11],67%
same,%Inh,[6]; [11],13%
same,%Inh,[7]; [11],100%
same,%Inh,[8]; [11],9%
same,%Inh,[9]; [11],0%
same,%Inh,[10]; [11],53%
O=c1cc(N2CCOCC2)nc2n(Cc3cccc(Cl)c3Cl)ccn12 [GSK2286295],%Inh,[1]; [11],0%
same,%Inh,[2]; [11],0%
same,%Inh,[3]; [11],0%
same,%Inh,[4]; [11],25%
same,%Inh,[5]; [11],0%
same,%Inh,[6]; [11],8%
same,%Inh,[7]; [11],13%
same,%Inh,[8]; [11],0%
same,%Inh,[9]; [11],0%
same,%Inh,[10]; [11],0%
CC(C)(C)c1ccc(C(=O)Nc2cn3cc(Cl)ccc3n2)cc1,%Inh,[1]; [11],0%
same,%Inh,[2]; [11],3%
same,%Inh,[3]; [11],0%
same,%Inh,[4]; [11],0%
same,%Inh,[5]; [11],9%
same,%Inh,[6]; [11],0%
same,%Inh,[7]; [11],0%
same,%Inh,[8]; [11],0%
same,%Inh,[9]; [11],0%
same,%Inh,[10]; [11],0%
Cc1ccc(-c2cc(-c3c[nH]nc3-c3ccccn3)ccn2)cc1 [GW684088],%Inh,[1]; [11],0%
same,%Inh,[2]; [11],18%
same,%Inh,[3]; [11],0%
same,%Inh,[4]; [11],36%
same,%Inh,[5]; [11],0%
same,%Inh,[6]; [11],3%
same,%Inh,[7]; [11],0%
same,%Inh,[8]; [11],0%
same,%Inh,[9]; [11],51%
same,%Inh,[10]; [11],40%
COc1ccc2nc(-c3cccc(C)n3)nc(Nc3ccncc3)c2c1 [GSK204919],%Inh,[1]; [11],0%
same,%Inh,[2]; [11],0%
same,%Inh,[3]; [11],0%
same,%Inh,[4]; [11],27%
same,%Inh,[5]; [11],0%
same,%Inh,[6]; [11],8%
same,%Inh,[7]; [11],4%
same,%Inh,[8]; [11],0%
same,%Inh,[9]; [11],0%
same,%Inh,[10]; [11],38%
O=C(Nc1n[nH]c2nc(-c3nccs3)c(Br)cc12)C1CC1 [SB-742251],%Inh,[1]; [11],0%
same,%Inh,[2]; [11],0%
same,%Inh,[3]; [11],63%
same,%Inh,[4]; [11],0%
same,%Inh,[5]; [11],13%
same,%Inh,[6]; [11],2%
same,%Inh,[7]; [11],95.3%
same,%Inh,[8]; [11],90%
same,%Inh,[9]; [11],26%
same,%Inh,[10]; [11],48%
Cc1c(O)cccc1Nc1ccnc2ccc(C(F)(F)F)cc12.Cl [GW466413],%Inh,[1]; [11],0%
same,%Inh,[2]; [11],44%
same,%Inh,[3]; [11],0%
same,%Inh,[4]; [11],0%
same,%Inh,[5]; [11],69%
same,%Inh,[6]; [11],86%
same,%Inh,[7]; [11],0%
same,%Inh,[8]; [11],0%
same,%Inh,[9]; [11],0%
same,%Inh,[10]; [11],29%
Cc1ccc(NC(=O)Nc2cccc(C(F)(F)F)c2)cc1 [GSK955403],%Inh,[1]; 1 µM,94.6%
same,%Inh,[2]; 1 µM,0%
same,%Inh,[3]; 1 µM,1%
same,%Inh,[4]; 1 µM,0%
same,%Inh,[5]; 1 µM,0%
same,%Inh,[6]; 1 µM,0%
same,%Inh,[7]; 1 µM,0%
same,%Inh,[8]; 1 µM,0%
same,%Inh,[9]; 1 µM,0%
same,%Inh,[10]; 1 µM,0%
COc1ccc(C2=C(Nc3cccc(C(=O)O)c3)C(=O)NC2=O)cc1 [SB-390765],%Inh,[1]; [11],13%
same,%Inh,[2]; [11],4%
same,%Inh,[3]; [11],0%
same,%Inh,[4]; [11],17%
same,%Inh,[5]; [11],9%
same,%Inh,[6]; [11],0%
same,%Inh,[7]; [11],0%
same,%Inh,[8]; [11],0%
same,%Inh,[9]; [11],0%
same,%Inh,[10]; [11],0%
COc1cccc(NC(=O)NC2CCN(c3ccnc(Nc4ccc(F)cc4)n3)C2)c1 (stereo not shown) [GSK1379721],%Inh,[1]; [11],0%
same,%Inh,[2]; [11],0%
same,%Inh,[3]; [11],7%
same,%Inh,[4]; [11],0%
same,%Inh,[5]; [11],0%
same,%Inh,[6]; [11],0%
same,%Inh,[7]; [11],0%
same,%Inh,[8]; [11],0%
same,%Inh,[9]; [11],0%
same,%Inh,[10]; [11],10%
CS(=O)(=O)c1ccc(-c2nc3n(c2-c2ccncc2)CCC3)cc1 [SKF-105942],%Inh,[1]; [11],0%
same,%Inh,[2]; [11],0%
same,%Inh,[3]; [11],0%
same,%Inh,[4]; [11],1%
same,%Inh,[5]; [11],0%
same,%Inh,[6]; [11],15%
same,%Inh,[7]; [11],0%
same,%Inh,[8]; [11],0%
same,%Inh,[9]; [11],0%
same,%Inh,[10]; [11],26%
Cn1ccc2ncnc(Oc3ccc(NC(=O)Nc4ccccc4)cc3)c21,%Inh,[1]; [11],0%
same,%Inh,[2]; [11],0%
same,%Inh,[3]; [11],0%
same,%Inh,[4]; [11],42%
same,%Inh,[5]; [11],0%
same,%Inh,[6]; [11],6%
same,%Inh,[7]; [11],0%
same,%Inh,[8]; [11],17%
same,%Inh,[9]; [11],0%
same,%Inh,[10]; [11],0%
Cc1cccc(-c2nc(-c3ccc(S(C)(=O)=O)cc3)sc2-c2ccnc(NCCc3ccccc3)c2)c1,%Inh,[1]; [11],27%
same,%Inh,[2]; [11],6%
same,%Inh,[3]; [11],1%
same,%Inh,[4]; [11],0%
same,%Inh,[5]; [11],95.8%
same,%Inh,[6]; [11],0%
same,%Inh,[7]; [11],3%
same,%Inh,[8]; [11],0%
same,%Inh,[9]; [11],0%
same,%Inh,[10]; [11],24%
Cl.c1ccc(-c2n[nH]cc2-c2ccnc(-c3ccc(CN4CCOCC4)cc3)c2)nc1 [GW776245],%Inh,[1]; [11],0%
same,%Inh,[2]; [11],52%
same,%Inh,[3]; [11],0%
same,%Inh,[4]; [11],13%
same,%Inh,[5]; [11],16%
same,%Inh,[6]; [11],0%
same,%Inh,[7]; [11],0%
same,%Inh,[8]; [11],21%
same,%Inh,[9]; [11],0%
same,%Inh,[10]; [11],0%
